Assay outcomes as filed in PubChem.
Shown are actives, neighbours in structure and some others; about 3.1% of the full set was active somewhere.
ERb coact inh: blocks coactivator binding to human estrogen receptor beta; actives 1.3% (n = 86,000); Q92731; TR-FRET ER-beta LBD / SRC1-Cy5 peptide binding; receptor agonist-loaded with 1 µM estradiol; inhibition, % at 25.6 µM;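 active = compounds whose percent inhibition of the receptor-coactivator binding signal exceeds about 50% in the single-dose screen, limit read from the data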
ERa coact inh: blocks coactivator binding to human estrogen receptor alpha | P03372 | TR-FRET ER-alpha LBD / SRC-1 peptide, estradiol-bound | inhibition, % at 25.6 µM | actives 1.7% (n = 86,000) | AID 629; in the data active = inhibition above about 50%
Target sequence (P03372 whole entry, looked up, the tested form may be a part): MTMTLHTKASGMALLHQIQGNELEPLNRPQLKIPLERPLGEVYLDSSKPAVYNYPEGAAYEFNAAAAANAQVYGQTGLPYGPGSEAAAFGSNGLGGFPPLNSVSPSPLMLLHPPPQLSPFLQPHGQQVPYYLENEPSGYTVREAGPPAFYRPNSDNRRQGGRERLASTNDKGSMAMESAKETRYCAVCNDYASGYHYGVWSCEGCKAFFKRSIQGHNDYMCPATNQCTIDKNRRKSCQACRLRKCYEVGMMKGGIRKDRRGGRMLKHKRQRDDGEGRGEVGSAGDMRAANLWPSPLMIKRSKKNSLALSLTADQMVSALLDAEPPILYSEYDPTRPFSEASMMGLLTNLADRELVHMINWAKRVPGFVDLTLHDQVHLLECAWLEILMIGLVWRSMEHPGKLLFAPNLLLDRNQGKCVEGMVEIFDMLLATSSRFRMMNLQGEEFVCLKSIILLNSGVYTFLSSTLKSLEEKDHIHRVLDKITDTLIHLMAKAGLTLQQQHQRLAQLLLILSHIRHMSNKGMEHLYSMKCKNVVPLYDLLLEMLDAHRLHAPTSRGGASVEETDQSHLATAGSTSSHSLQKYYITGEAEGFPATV
ERa coact pot: ER-alpha (human) coactivator binding potentiation. AID 639. P03372. coactivator binding (% of control), % at 25.6 µM. actives 1.3% (n = 86,000). TR-FRET ERalpha-LBD/SRC-Cy5 coactivator binding, 2 h; 100 = basal binding, no effect; in the data active = activity above about 200%;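 note: binding measured in presence of low estradiol as agonist stimulus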
CD11b adhes inh: CD11b/CD18-fibrinogen binding inhibition; P05107+P11215; K562 CD11b/CD18 adhesion to fibrinogen, ATPlite luminescence; Mn2+ added to activate the integrin; inhibition, % at 10 µM; actives 0.54% (n = 93,000); AID 1497;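 active = primary inhibition of 50% or more at 10 µM, then 40% or more on retest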
CD11b adhes enh: CD11b/CD18-fibrinogen binding enhancement. activation, % at 10 µM. K562 CD11b/CD18 adhesion to fibrinogen, ATPlite luminescence. P05107+P11215. actives 0.07% (n = 93,000);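 active = 10 µM primary screen giving 50% or more activity, confirmed by 40% or more on retest at that dose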
Of the large screens only hits and unclear results are named; the others gave an inactive call; [ ] = remark or other dose.

CCCCn1nnc(NC(=S)NC(=O)c2cccs2)n1	none (no result: ERb coact inh, ERa coact inh, ERa coact pot)
CCSc1nc2ccccc2n1C(=O)Oc1ccccc1	ERa coact pot 497[fluorescence artefact?] (no result: CD11b adhes inh, CD11b adhes enh)
O=C(CCS(=O)(=O)Cc1ccc(Cl)cc1)NCCCN1CCOCC1	none
CCOc1ccc(/C=c2\sc3nc(-c4ccco4)nn3c2=O)cc1OCC	ERa coact inh 55
O=C1CC(c2ccc(Cl)cc2)CC(O)=C1C=NCc1ccc(Cl)c(Cl)c1 (centres undefined)	none (no result: ERb coact inh, ERa coact inh, ERa coact pot)
Cc1ccc(-c2nn3c(C)nnc3s2)cc1NC(=O)COc1ccc(Cl)cc1	ERa coact pot 325
Nc1c(C(=O)NCc2ccco2)sc2nc3c(cc12)C(=O)CCC3	ERb coact inh 85[fluorescence artefact?], ERa coact inh 82[fluorescence artefact?]
CC1CN(c2nc3c(c(=O)n(Cc4ccc(Cl)c(Cl)c4)c(=O)n3C)n2C)CC(C)O1 (centres undefined)	none
O=C(NC(=S)N1CCc2ccccc21)c1ccccc1Br	none (no result: ERb coact inh, ERa coact inh, ERa coact pot)
COc1ccc2c(OC)cc(-c3ccccc3)nc2c1	none (no result: CD11b adhes inh, CD11b adhes enh)
Cc1ccc(S(=O)(=O)CC2CSc3nc(N)cc(=O)n32)cc1 (centres undefined)	none
CCCOc1ccc(C(=O)Nc2cc(-c3nn4c(C)nnc4s3)ccc2C)cc1	ERa coact inh 58[fluorescence artefact?]
Cc1ccc(-c2noc(C3CCCN(S(=O)(=O)c4ccc5ccccc5c4)C3)n2)o1 (centres undefined)	CD11b adhes enh 53
OCCN1CCN(C(c2cccs2)c2ccc3cccnc3c2O)CC1 (centres undefined)	ERb coact inh 64[fluorescence artefact?], ERa coact inh 69[fluorescence artefact?]
CCS(=O)(=O)N1CCC(C(=O)NCCCN2CCCCCC2)CC1	ERa coact pot 920[fluorescence artefact?]
CCCC(=O)Nc1c(C)nn(C(=O)CCC)c1C	ERa coact pot 278[fluorescence artefact?]
CCC1=NN=C(c2ccc(F)cc2)C(c2c[nH]c3ccccc23)N1O (centres undefined)	ERa coact pot 686[fluorescence artefact?] (no result: CD11b adhes inh, CD11b adhes enh)
O=C(Cc1ccc(Cl)cc1)Nc1ccc(N2CCN(C(=O)c3ccco3)CC2)cc1	ERa coact inh 67[fluorescence artefact?]
Cc1c(Cl)cccc1NC(=O)CCCN1C(=O)CCC1=O	none
COc1cccc(C2CC(=O)N3CN(c4ccccc4F)CSC3=C2C#N)c1 (centres undefined)	none
CCCCc1cc2c(c(NC(=O)CC)n1)c(=O)oc1ccccc12	ERa coact inh 61.8[fluorescence artefact?]
Cc1onc(-c2ccccc2)c1C(=O)NNC(=S)NC(=O)/C=C/c1cccs1	none (no result: ERb coact inh, ERa coact inh, ERa coact pot)
Cc1cccc(NC(=O)c2ccc(N(C)C3CCCCC3)c([N+](=O)[O-])c2)n1	none (no result: ERb coact inh, ERa coact inh, ERa coact pot)
CCCCC(=O)Nc1ccc2c(c1)oc1ccccc12	none (no result: CD11b adhes inh, CD11b adhes enh)
O=Cc1ccc2oc3nc4n(c(=O)c3c(=O)c2c1)CCCS4	ERb coact inh 58, ERa coact inh 66
COC(=O)c1cc(Cl)c(N)cc1OC	none
O=C(NNC1=C(C(=O)C(F)(F)F)CCC1)c1cccc(Cl)c1	CD11b adhes inh 99
COc1cc(CNC2CCCCCC2)cc(OC)c1	none
Cc1ccc(S(=O)(=O)N2CCCC(c3nc(-c4ccc(C)o4)no3)C2)cc1 (centres undefined)	none
Clc1ccccc1CSc1ncn(-c2ccccc2)n1	none (no result: CD11b adhes inh, CD11b adhes enh)
COc1ccc(CCNC(=O)C2CCN(S(C)(=O)=O)CC2)cc1	none
Cn1c(N)c(C(=O)c2ccc(F)cc2F)c(=O)n(C)c1=O	none (no result: ERb coact inh, ERa coact inh, ERa coact pot)
CCCCSc1ccc(NC(=O)c2cccnc2)cc1	none
CC(=O)OCCSc1c(-c2ccccc2)c2cc(Cl)ccc2[nH]c1=O	none (no result: ERb coact inh, ERa coact inh, ERa coact pot)
CCn1c(SCc2ccc([N+](=O)[O-])cc2)nnc1C(C)NC(=O)c1ccc(C)cc1 (centres undefined)	none (no result: ERb coact inh, ERa coact inh, ERa coact pot)
O=C(OC(c1ccccc1)c1nccc2ccccc12)c1cc([N+](=O)[O-])cc([N+](=O)[O-])c1 (centres undefined)	none (no result: ERb coact inh, ERa coact inh, ERa coact pot)
O=C(O)CCn1cc(/C=C\C(=O)c2ccc(Cl)cc2)c(-c2cccc(Br)c2)n1	CD11b adhes inh 53 (no result: ERb coact inh, ERa coact inh, ERa coact pot)
CCOC(=O)c1sc2nc(CSc3nc4ccccc4n3CC)[nH]c(=O)c2c1C	ERa coact inh 54[fluorescence artefact?]
CCn1c2ccccc2c2cc(NC(=O)CSc3nnc(-c4ccc(OC)cc4)n3N)ccc21	ERa coact inh 68 (no result: CD11b adhes inh, CD11b adhes enh)
O=C(Nc1ccc(Cc2ccncc2)cc1)C1CCC(N2C(=O)C3CC=CCC3C2=O)CC1 (centres undefined)	ERb coact inh 53, ERa coact inh 55
Cc1ccc2[nH]c(=O)c(C3C(C#N)=C(N)Oc4c3ccc3cccnc43)cc2c1 (centres undefined)	ERb coact inh 61, ERa coact inh 79
